Source: PubChem
D3 antag: qHTS of D3 Dopamine Receptor Antagonist: qHTS. D(3) dopamine receptor (Homo sapiens), P35462. D3R cells, DiscoveRx beta-arrestin luminescence, antagonist mode; hits give low values. max response, negative = inhibition, %. 360,000 tested, 2.5% active. AID 652054, 2013; in the data active = max response below about -50%; inconclusive = no clear call, values can overlap the other calls
Target sequence (P35462 whole entry, looked up): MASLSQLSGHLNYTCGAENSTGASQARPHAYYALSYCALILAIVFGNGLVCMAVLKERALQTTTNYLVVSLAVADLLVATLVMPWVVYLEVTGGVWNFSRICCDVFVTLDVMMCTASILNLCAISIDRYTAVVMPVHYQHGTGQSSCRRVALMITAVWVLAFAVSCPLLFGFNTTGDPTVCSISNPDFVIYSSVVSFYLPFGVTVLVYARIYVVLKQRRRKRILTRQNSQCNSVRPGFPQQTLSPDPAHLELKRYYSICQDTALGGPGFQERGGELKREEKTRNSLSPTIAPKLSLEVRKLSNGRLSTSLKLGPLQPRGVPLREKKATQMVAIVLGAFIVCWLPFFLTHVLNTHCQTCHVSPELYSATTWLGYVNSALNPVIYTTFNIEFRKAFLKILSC
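Cells expressing the human receptor were seeded at 1500 cells/well, incubated overnight at 37 degrees C in 5% CO2, then exposed to library compounds with dopamine controls for 90 minutes at 37 degrees C before luminescent detection.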
RGS4 inhibitor: Inhibitors of Regulator of G Protein Signaling (RGS) 4: qHTS. Transcreener GDP fluorescence polarization, RGS4-accelerated GTP hydrolysis. Potency, µM (top dose mostly 114 µM), actives largely listed as inhibitors. 390,000 tested, 0.039% active. AID 504845, 2011; active = well fitted inhibition curve with a large enough effect; inconclusive = small, poorly fitted or top-dose-only effect; inactive = no such curve, though single readings can be large or run the other way; note: nearly all actives have a fitted effect of over 75% in size
Target sequence (P49798 whole entry, looked up): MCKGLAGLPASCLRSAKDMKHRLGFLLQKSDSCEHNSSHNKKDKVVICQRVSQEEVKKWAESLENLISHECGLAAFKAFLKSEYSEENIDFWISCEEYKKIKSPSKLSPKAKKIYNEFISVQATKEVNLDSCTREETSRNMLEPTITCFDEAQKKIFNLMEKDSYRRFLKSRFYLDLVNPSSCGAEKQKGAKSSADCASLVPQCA
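MLSMR compounds (23 nl, pin-transferred) preincubated 10 min at room temperature with a 500nM (2x) first reagent, then RGS4 at 900nM (2x) plus Transcreener GDP mix added; fluorescence polarization (620/688 nm) read before and after 90 min at 30 °C.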
DRD3 agonist: qHTS of D3 Dopamine Receptor Agonist: qHTS. D(3) dopamine receptor (Homo sapiens), P35462. D3R DiscoveRx beta-arrestin cells, luminescence, 90 min. max activation, %. 410,000 tested, 0.58% active; in the data active = max activation above about 30%
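Agonist mode: compounds and dopamine controls were applied to plated cells for 90 min at 37 degrees C after an overnight attachment at 1500 cells/well. Luminescent read-out followed 30 - 60 minutes at room temperature with DiscoveRx detection reagent.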
uPA generation: qHTS for Inhibitors of Cell Surface uPA Generation; Potency, µM (highest dose often 38.3 µM), usual class: inhibitors; 330,000 tested, 0.31% active; cell surface uPA generation assay, qHTS; active = well fitted inhibition curve with a large enough effect; inconclusive = small, poorly fitted or top-dose-only effect; inactive = no such curve, though single readings can be large or run the other way; tested in mouse RAW 264.7 cells; note: nearly all actives have a fitted effect of over 55% in size
Each line names hits and unclear results; the compound was inactive in the other large screens. This is a sample that favours compounds with a hit; in the whole collection about 3.1% have one here.

Cn1cccc1C(=O)NC(=O)COC(=O)c1ccc(S(C)(=O)=O)c([N+](=O)[O-])c1	D3 antag -77
CCC1CCCCN1Cc1nc2c(c(=O)n(C)c(=O)n2C)n1Cc1c(F)cccc1Cl (configuration not stated)	none (no result: D3 antag, DRD3 agonist, uPA generation)
CCCCCSc1nnc2c(n1)OC(C)N(C(C)=O)c1ccccc1-2 (configuration not stated)	D3 antag -68
CC(C)Oc1ccc(CNC(=O)c2ccc3c(c2)nc2n3CCCCC2)cc1	none (no result: D3 antag, uPA generation)
CCN(CC)c1ccc2cc(-c3nc4ccccc4[nH]3)c(=O)oc2c1	none
CCN(CC)CCn1c(NCc2ccc3c(c2)OCO3)nc2ccccc21	none
COc1cc(OC)c(NC(=O)Cn2c(=O)cc(C)c3c(C)nn(-c4ccc(C)cc4)c32)cc1Cl	none (no result: D3 antag, uPA generation)
CCCC(O)(CCN1CCCCC1)c1ccc(OCC)cc1 (configuration not stated)	none
O=C(CN1CCN(c2ccccc2O)CC1)NC(c1ccccc1)c1ccccc1	D3 antag -56.2
Cc1cc(=O)[nH]c2nnc(SCc3cccc(C(F)(F)F)c3)n12	none (no result: D3 antag, uPA generation)
Cc1ccc(-n2nc(C(=O)N3CCN(c4cc(Cl)ccc4C)CC3)c(=O)n(C)c2=O)cc1	none (no result: D3 antag, uPA generation)
CCN(c1ccccc1)S(=O)(=O)c1ccc(F)cc1	D3 antag -53
C#CC(=O)N(c1ccc(OC)cc1OC)C(C(=O)NC1CCCC1)c1cccs1 (configuration not stated)	D3 antag -51, RGS4 inhibitor inconclusive
CCOC(=O)c1c(C)n(C)c2ccc(OCC(O)Cn3nc(C)cc3C)cc12 (configuration not stated)	none
COc1cc(C(=O)NC(=S)Nc2ccc(Cl)c(C(=O)O)c2)cc(OC)c1OC	D3 antag -89
CC(=O)c1ccc(NC(=O)C(C)Nc2ccc(Cl)cc2)cc1 (configuration not stated)	D3 antag -56
CC(C)(CN1CCNCC1)NS(=O)(=O)c1ccc(Cl)cc1	D3 antag -95, uPA generation inconclusive
C/C(=N\NC(=O)c1cccc2ccccc12)c1ccccn1	D3 antag -93
O=C(O)c1cc2cccc(S(=O)(=O)N3CCOCC3)c2cc1O	D3 antag -54
COCc1nnc(NS(=O)(=O)c2ccc([N+](=O)[O-])cc2)s1	D3 antag -58
Cc1cc(C)c(OCCN(C)Cc2ccccc2)c(Br)c1	D3 antag -56
Cc1ccc(NC(=O)CCCCCN2C(=O)c3ccccc3C2=O)nc1	none
CCOc1ccc(-c2cc3c(=O)n(Cc4nc(-c5ccccc5OCC)oc4C)ccn3n2)cc1Cl	none (no result: D3 antag, uPA generation)
COc1ccc(CC(=O)NNC2=Nc3cccc4cccc2c34)cc1	D3 antag -78.9
CCc1ccc(NC(=O)N2CCN(Cc3nc4ccc(C)cc4o3)CC2)cc1	none (no result: D3 antag, uPA generation)
Cc1ccc(S(=O)(=O)N(CC(=O)Nc2cccnc2)c2cccc([N+](=O)[O-])c2)cc1	uPA generation 11µM
Clc1ccc(CNCCCSc2ncccn2)cc1Cl	D3 antag -67
Cn1c(CNc2nc3ccccc3n2C)nc2ccccc21	D3 antag -70
O=C(/C=C/c1ccc([N+](=O)[O-])s1)N1CCCCC1	none
O=C(CCN1CCCC1)Nc1ccc(Br)cc1	none
COc1ccccc1/C=C/C1(C(=O)NC2CCCC2)CC(=O)N1c1ccccc1 (configuration not stated)	uPA generation 2.8µM
COc1ccc(C#Cc2ccc3c(c2)c(=O)c2ccccc2n3C)cc1	none
Cc1ccc(C(=O)Nc2nc(-c3ccccn3)cs2)s1	uPA generation 4.5µM
Cc1ccc(NC(=O)c2cnc(N3CCN(c4ccccn4)CC3)c3ccccc23)c(Br)c1	RGS4 inhibitor inconclusive, DRD3 agonist 44
CC(=O)Nc1cc(-c2ccc(CO)cc2)cn2c(-c3ccc(F)cc3)cnc12	D3 antag -50 (no result: RGS4 inhibitor, uPA generation)
O=C(CCc1ccc(O)c(O)c1)NNC(=S)Nc1ccc(Br)cc1Cl	D3 antag inconclusive, DRD3 agonist 37
COc1ccc(OC)c(NC(=O)CCN2CCN(c3ccccc3OC)CC2)c1	D3 antag -84
O=C(COc1ccc(/C=C\[N+](=O)[O-])cc1)N1CCOCC1	RGS4 inhibitor inconclusive
CC(c1ccco1)N(C(=O)c1ccc(F)cc1)c1ccccn1 (configuration not stated)	none
CC(C)(CN1CCCC1)NS(=O)(=O)c1ccc(Cl)cc1	none
COc1ccc(-c2nc(S(=O)(=O)c3ccccc3)c(NCCCN3CCOCC3)o2)cc1	D3 antag -57
CCOc1cc(C2c3c(oc4ccccc4c3=O)C(=O)N2Cc2ccc3c(c2)OCO3)ccc1O (configuration not stated)	none (no result: D3 antag, uPA generation)
OCC1(Cc2ccc(Cl)cc2)CCN(Cc2ccccc2F)CC1	D3 antag inconclusive
CCOc1ccc(NC(=O)CCc2nc3cccnc3n2-c2ccccc2)cc1	none (no result: D3 antag, uPA generation)
Clc1ccccc1CNCC1CCC(CNCc2ccccc2Cl)CC1 (configuration not stated)	none (no result: D3 antag, DRD3 agonist, uPA generation)
O=C(Nc1ccccc1)N(CCCN1CCOCC1)Cc1cc2cc3c(cc2[nH]c1=O)OCCO3	none
CCc1nc2c(OCCC3CCCCC3)cccn2c1N(C)C(=O)c1ccc(OC)cc1	D3 antag -110.7 (no result: RGS4 inhibitor, uPA generation)
O=C(NC(=S)Nc1cc(C(F)(F)F)ccc1Cl)c1ccccc1	D3 antag inconclusive
Fc1ccc(-n2cc(CNCCc3cccnc3)c(-c3ccccc3Cl)n2)cc1	D3 antag -70
COc1ccc(C(NC(=O)CN2CCCCCC2)c2ccc(OC)cc2)cc1	D3 antag -52.5
COc1ccc(-c2cnc3c(NC(C)=O)cc(-c4ccc(C(=O)NC5CC5)cc4)cn23)cc1OC	DRD3 agonist 36 (no result: RGS4 inhibitor, uPA generation)
CN(CC(=O)Nc1ccc(F)cc1)CC(=O)N(C)C1(C#N)CCCCC1	none
Cc1nnc(NC(=O)CCC(=O)N2CCN(CCOc3cccc4ccccc34)CC2)s1	D3 antag inconclusive
O=C(COc1ccc(-n2cnnn2)cc1)NC1CCCCC1	D3 antag -65
Cc1ccc(S(=O)(=O)N2CCOCC2)cc1NC(=O)CNCc1cccnc1	DRD3 agonist 80
CC(C)(C)c1ccccc1OCCOCCN1CCCCCC1	D3 antag -62
Cc1cccc(NC(=O)c2ccc3snnc3c2)c1	none (no result: D3 antag, uPA generation)
CC1CN(C(=O)N2CCC(C(=O)NCCCc3ccccc3)CC2)c2ccccc2O1 (configuration not stated)	none (no result: D3 antag, uPA generation)
O=C1C2CCCN2C(=O)N1CCCCN1CCN(c2ccc(F)cc2)CC1 (configuration not stated)	D3 antag -75.3
Cc1ccc(CN2CCC(C(=O)NCCC(C)C)CC2)o1	D3 antag -64
O=C(c1cn(-c2ccccc2)nc1-c1cccs1)N1CCN(c2ccccc2)CC1	DRD3 agonist 30.5 (no result: uPA generation)
CCNC(=O)NC(=O)COC(=O)c1ccccc1SCC(=O)NC(=O)NCC	D3 antag -75
CC(CN1CCN(Cc2ccccc2)CC1)c1ccccc1 (configuration not stated)	none
CC(=O)OC1CCC2(C)C(=CCC3C2CCC2(C)C3C[C@@H]3O[C@]32C(C)=O)C1 (some centres not stated)	none (no result: D3 antag, DRD3 agonist, uPA generation)
